Data on 40 molecules can be found in PubChem BioAssay (EPA / NIEHS).

Active and inactive are the calls of the source. Rule for the calls: active = hit-call score of the fitted dose curve at least 0.9, where 1 is the maximum; inactive = score below 0.9.

What is called AC50 is the concentration at which the activity in the assay is half-maximal.

Read-out in the test: Peroxisomal acyl-coenzyme A oxidase 1 (ACOX1) gene, ACOX1 (gene 51)
Briefly: LTEA_HepaRG_ACOX1: Life Technologies and Expression Analysis (LTEA) Assay for Peroxisomal acyl-coenzyme A oxidase 1 (ACOX1) gene using HepaRG (AID 2283467). The note with it: mRNA level, 48 h; actives raise or lower the signal. As to the method:
LTEA_HepaRG is a cell based, multiplexed-readout assay that uses HepaRG, a human liver cell line, with measurements taken at 48 hours after chemical dosing on a 96-well plate.LTEA_HepaRG_ACOX1 is one of 102 assay component(s) measured in the LTEA HepaRG cell culture assay. It is a marker of Steatosis.Data from the assay component LTEA_HepaRG_ACOX1 was analyzed into 1 endpoint. This assay endpoint, LTEA_HepaRG_ACOX1, was analyzed with bidirectional fitting relative to DMSO as the negative control and baseline of activity. Using a type of inducible reporter, measures of mRNA induction for gain or loss-of-signal activity can be used to understand regulation of transcription factor activity. To generalize the intended target to other relatable targets, this assay endpoint is annotated to the oxidase intended target family, where the subfamily is steatosis.
A total of 1060 chemcials from the ToxCast library were tested in eight-point concentration-response experiments. Cell culture and cytotoxicity assays were conducted at Thermo Fisher Scientific's Custom Services facility (Madison, WI). A single lot of human HepaRG cells (Thermo Fisher Scientific, Frederick, MD) was used for the cell culture experiments. 96-well format collagen type I coated plates of human HepaRG cells were prepared using established methods. Briefly, cryopreserved HepaRG cells were thawed, plated at a density of approximately 100,000 cells/well in HepaRG Thaw, Plate, and General Purpose media (HPRG770, Thermo Fisher Scientific), and incubated for 48 hours. 0.5% DMSO was selected as vehicle control to balance the requisite need of DMSO in HepaRG cultures to maintain differentiation (for example, baseline metabolism, proportions of hepatocytes vs. cholangiocytes), while enabling further hepatic receptor pathway activation (for example, PXR and CAR) in response to chemical exposure. 48 hours after plating, the culture medium was replaced with HepaRG Serum-Free Incudtion Media. Cells were exposed to each test chemical in duplicate and maintained in CO2 incubators for another 48 hours. Chemical plates were thawed to room temperature and 200x concentrations of treatment groups were prepared. 8-point conentration-reponse curves were made with the highest exposure at 100 uM, followed by half-log dilutions, all in 0.5% DMSO. Each test plate contained variouse controls, induction positive controls (1mM phenobarbital), cytotoxicity positive controls ([…] aflatoxin B1), vehicle controls (0.5% DMSO), and total lysis controls (0.5% DMSO). Cell morphology images were taken using an Essen IncuCyte FLR automated microscope, with six 96-well plates imaged in about 24 minutes. Images were captured and exported and JPEG files. Spent culture media was transfered to black-well plates for the LDH assay, and remaining media was sorted at -80 C for later use. Cells were treated with RLT buffer and frozen until shipped for gene expression analysis. Total RNA was isolated from the cell suspension in 75 uL of Buffer RLT (Qiagen, Germantown, MD 20874) by Quintiles/Expression Analysis (Durham, NC) using a custom isolation procedure. Total RNA from each plate well was transferred to a preamplification plate. Fluidigm's 96.96 Dynamic ArrayTM (Fluidigm, Amsterdam, the Netherlands) technology was used for gene expression analyses by quantitative reverse transcription polymerase chain reaction (qRT-PCR, performed by Quintiles/Expression Analysis, Durham, NC)89. Standard TaqManTM Assays (Applied Biosystems/ThermoFisher Scientific, Foster City, CA) were used to assess the expression of 93 genes selected based on their selectivity and sensitivity to important hepatic receptors known to be modulated by environmental chemicals; importance in human hepatocyte functionality; and hepatotoxicity. […]
`COc1cc(S(=O)(=O)O)c(C)cc1N=Nc1c(O)ccc2cc(S(=O)(=O)O)ccc12`: the outcome was inactive.

For `CCc1c(C(=O)NN2CCCCC2)nn(-c2ccc(Cl)cc2Cl)c1-c1ccc(Br)cc1`, the AC50 was 32.3 µM (active).

For the molecule `CCCc1cc(=O)[nH]c(=S)[nH]1`, the molecule was called inactive.

In the case of `CC(=O)OC/C=C(\C)CCC=C(C)C`, the molecule was called inactive.

For the molecule `CC=Cc1ccc(O)c(OC)c1`, the molecule was classed as inactive.

With `C[C@]12C=CC(=O)C=C1CC[C@@H]1[C@@H]2C(=O)C[C@@]2(C)[C@H]1CC[C@]2(O)C(=O)CO`, the outcome was inactive.

For the molecule `CCCCC(CC)COC(=O)CC(C(=O)OCC(CC)CCCC)S(=O)(=O)O` (stereo not given), the AC50 was 79.9 µM (active).

On to `CN1CCN(Cc2cc(-c3ccc4[nH]c(=O)oc4c3)co2)[C@@H](c2ccc(F)cc2)C1`, for which the call was inactive.

Turning to `OC[C@@H](O)[C@@H](O)[C@H](O)[C@H](O)CO`, the call was inactive.

For `O=C(O)CCCCC(=O)O`, the molecule was classed as inactive.

For the molecule `Oc1ccc2ccccc2c1N=Nc1ccccc1`, the AC50 is 11.1 µM (active).

In the case of `CCCCCCOCCO`, the molecule was called inactive.

`Nc1ccc(S(=O)(=O)c2ccc(N)cc2)cc1`: the molecule was called inactive.

Turning to `CCOC(=O)CCC(=O)OCC`, the call was inactive.

As for `CN1CCCC1=O`, the call was inactive.

Regarding `CCCCCCCCCCCCCO`, the molecule was called inactive.

In the case of `CC(C)(C)c1cc(O)c(C(C)(C)C)cc1O`, the AC50 is 77.3 µM (active).

For `CN[C@H]1CC[C@@H](c2ccc(Cl)c(Cl)c2)c2ccc(S(N)(=O)=O)cc21`, the AC50 is 12.2 µM (active).

Turning to `CCCCCCCC=O`, the call was inactive.

As to `COc1ccc2c(c1)c(CC(=O)O)c(C)n2C(=O)c1ccc(Cl)cc1`, the result was inactive.

With `O=c1c(O)c(-c2ccc(O)c(O)c2)oc2cc(O)cc(O)c12`, the molecule was classed as inactive.

`Cc1ccccc1Cl`: the molecule was called inactive.

As for `Cc1cccc(Nc2cc(Cl)nc(SCC(=O)O)n2)c1C`, the AC50 was 10.9 µM (active).

For the molecule `CCCCCCCCCCO`, the molecule was classed as inactive.

For `CCOC(=O)C(C)(C)Oc1ccc(Cl)cc1`, the call was inactive.

`COc1ccc(C)cc1N`: the outcome was inactive.

As to `Cc1cc(=O)[nH]c(=S)[nH]1`, the molecule was classed as inactive.

On to `CC1=C(/C=C/C(C)=C/C=C/C(C)=C/CO)C(C)(C)CCC1`, for which the molecule was called inactive.

Consider `O=C(OCCCCCOC(=O)c1ccccc1)c1ccccc1`, for which the molecule was classed as inactive.

Take `CCCCOC(=O)CCCCCCCCC(=O)OCCCC`: the call was inactive.

Turning to `C[Si]1(C)O[Si](C)(C)O[Si](C)(C)O[Si](C)(C)O1`, the result was inactive.

As to `CCCCN(CCCC)CCCC`, the outcome was inactive.

As for `CCCCCCC(=O)OCC`, the result was inactive.

On to `C=CCOC(=O)c1ccccc1C(=O)OCC=C`, for which the molecule was classed as inactive.

As for `CC(C)c1ccc(C(=O)N=C(N)N)cc1S(C)(=O)=O`, the AC50 was 7.39 µM (active).

`CC(=O)OCCOCCOCCOC(C)=O`: the result was inactive.

For the molecule `Oc1ccc2c(c1)OC[C@@H](N1CCC(O)(c3ccc(F)cc3)CC1)[C@H]2O`, the outcome was inactive.

Take `C1CCC(SSC2CCCCC2)CC1`: the molecule was classed as inactive.

Consider `O=C(N[C@@H](Cc1ccccc1)[C@@H](O)C(=O)N1C[C@@H](O)[C@@H](O)C1)c1cc2cc(Cl)ccc2[nH]1`, for which the outcome was inactive.

On to `CNC(=O)[C@H]1O[C@@H](n2cnc3c(NCc4cc(Cl)ccc4OCc4cc(C)no4)ncnc32)[C@H](O)[C@@H]1N`, for which the outcome was inactive.
